Compound activity (PubChem BioAssay)
Compounds with a hit are over-represented: about 19% of the library has one in this group of screens.
HT1080 IDH1KD tx – qHTS for induction of synthetic lethality in tumor cells producing 2HG: qHTS for the HT-1080-IDH1KD cell line; 360,000 compounds, 2% hits; HT-1080 IDH1 knockdown viability, ATP luminescence, 48 h; Potency, µM (doses to about 46.1 µM), without a hit: top-dose activity, negative = toxicity, hits mostly cytotoxic;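 further: potency means the concentration at half of the fitted maximal effect; 0% = DMSO wells and -100% = cell-free medium wells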
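After a 2 h attachment period, IDH1KD HT-1080 cells took pin-transferred compound for 48 h at 37 °C; ATP-based luminescence after 10 min room-temperature reagent incubation reported viability.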
TDP1 cell CPT – qHTS for Inhibitors of human tyrosyl-DNA phosphodiesterase 1 (TDP1): qHTS in cells in presence of CPT; chicken DT40 Tdp1-/-;hTDP1 cells + 20 nM CPT, ATP luminescence, 48 h; Potency, µM (highest dose often 46.2 µM), inactives show at the highest dose activity change, negative = growth inhibition, most hits filed as inhibitors; 420,000 compounds, 12% hits; further: potency means the concentration at half of the fitted maximal effect; nearly all actives have a fitted effect of over 55% in size
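Cell growth measured by CellTiter-Glo luminescence after a minimum 48 h, 37 C compound exposure with 20 nM CPT in Tdp1-knockout DT40 cells stably expressing hTDP1, seeded 400/well; qHTS titration format.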
HT1080-NT tox – qHTS for induction of synthetic lethality in tumor cells producing 2HG: qHTS for the HT-1080-NT fibrosarcoma cell line | Potency, µM (top dose mostly 46.1 µM), for the others: at the highest dose activity, negative = less viability, hits mostly cytotoxic | AID 686970, 2013 | 360,000 compounds, 1.6% hits | HT-1080-NT fibrosarcoma viability, CellTiter-Glo ATP luminescence, 48 h;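 further: NT is the 2HG producing partner of a matched IDH1 knockdown line; potency means the concentration at half of the fitted maximal effect; 0% = DMSO-treated cells and -100% = media-only wells without cells; nearly all actives have a fitted effect of over 55% in size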
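A 48-hour cytotoxicity screen used HT-1080-NT cells plated 2 hours before compound delivery. ATP-based CellTiter-Glo luminescence measured viability, normalized to DMSO and no-cell controls.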
TDP1 cell noCPT – qHTS for Inhibitors of human tyrosyl-DNA phosphodiesterase 1 (TDP1): qHTS in cells in absence of CPT | DT40 Tdp1-/- hTDP1 cells, no CPT, ATP luminescence, 48 h | Potency, µM (series often up to 46.2 µM), for inactives: at the highest dose activity change, negative = growth inhibition, actives largely listed as inhibitors | 420,000 compounds, 15% hits; further: potency means the concentration at half of the fitted maximal effect; nearly all actives have a fitted effect of over 55% in size
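No-CPT arm: Tdp1-/-;hTDP1 DT40 cells (400/well) plus compounds, incubated ≥48 hr at 37 °C. Readout CellTiter-Glo luminescence.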
IL-1B inflam inh – qHTS for Inhibitors of Inflammasome Signaling: IL-1-beta AlphaLISA Primary Screen; AID 743279, 2014; activity change, % at 57.5 µM; 360,000 compounds, 4.7% hits; THP-1 LPS/ATP IL-1B secretion, AlphaLISA, 16 h; active compounds read low; in the data active means activity change below about -50%; inconclusive means mostly about -30% to -49%
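Secreted IL-1B measured by AlphaLISA bead assay after 16 h compound exposure of THP-1 cells; compounds (final up to 57.5 uM) added 1 h before LPS (250 ng/mL) and ATP (1.25 mM) stimulation; lower signal means less secretion.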
* marks the source's active call; other numbers are inactive results; u = inconclusive; x = no result shown; [ ] = dose if it differs, or a comment. Unless noted, the call rests on the fitted dose curve; in most records, active means well fitted curve in the direction sought with a large enough effect; inconclusive means small, poorly fitted or top-dose-only effect, or another doubt; inactive means no such curve, though single readings can be large; an effect the other way counts as inactive or inconclusive. Unless noted, on the % scale 0 is the no-effect control and ±100 the full control effect.

SMILES	HT1080 IDH1KD tx	TDP1 cell CPT	HT1080-NT tox	TDP1 cell noCPT	IL-1B inflam inh
COc1ccc(NC(=O)c2cc3ccccc3oc2=O)cc1	10.2%	-20.4%	11.6%	u	9.3
COC(=O)N1C(=O)[C@@](c2ccc(OC)cc2)(C(C)C)N1C(=O)OC	-14.3%	u	-18.6%	u	-101.4*
CC1(C(=O)NS(=O)(=O)c2ccc(Br)cc2)CCN1C(=O)CCc1cccs1 (centres undefined)	3.6%	-22.0%	24.5%	-2.1%	30.9
Cc1cc(C)c2nc(NC(=O)C3CC(=O)N(Cc4ccco4)C3)sc2c1 (centres undefined)	-23.2%	u	u	u	-70.9*
CCN1CCC(NC(=O)Nc2cccc(C(F)(F)F)c2)CC1	10.6%	-1.8%	2.7%	-0.5%	-14.7
Cc1ccccc1Cn1c(-c2cccs2)nc2ccccc21	x	u	x	16.4µM*	x
CN(C(=O)c1ccc(NC(=O)Cc2ccc(NC(=O)C3CCCN(C(=O)C4CCCCC4)C3)cc2)cc1)C1CCCC1 (centres undefined)	2.2%	u	11.1%	u	19.8
CCOC(=O)c1sc(NC(=O)CSc2nc3c(cc2C#N)CCCCCC3)c(C#N)c1C	-5.5%	16.4µM*	0.0%[9.24 µM]	25.9µM*	28.1
O=C(CNS(=O)(=O)c1ccccc1)Nc1ccc(C(F)(F)F)cc1	-9.1%	16.4µM*	-3.3%	16.4µM*	-1.4
CCOC(=O)c1cc(C(=O)OCC)c(=O)[nH]c1SCc1ccccc1	1.3%	-10.1%	-19.2%	24.7%	14.7
CC(=O)c1ccc(-c2ccc(C(=O)N3CCC(C(N)=O)CC3)o2)cc1	-0.3%	-5.3%	-6.0%	-3.0%	11.6
Cc1ccc(-c2nc3cc(NC(=O)c4cc(Br)ccc4Cl)ccc3o2)cc1	x	5.8µM*	x	4.61µM*	x
O=C(COC(=O)c1cc([N+](=O)[O-])ccc1NCCO)Nc1ccc2c(c1)OCO2	u	3.2%	-21.2%	4.6%	30.0
COc1ccc(C(NC(=O)C(C)C)c2ccc3cccnc3c2O)cc1 (centres undefined)	u	0.731µM*	1.64µM*	0.461µM*	137.9
O=C(CSc1nc2ccccc2c(=O)[nH]1)N1CCN(c2ccccc2F)CC1	-12.9%	u	-18.8%	18.4µM*	25.9
CCn1ccnc1CN1CCc2c([nH]c3ccccc23)C1C(C)(C)C (centres undefined)	u	u	-29.2%	u	-84.4*
O=C(O)c1cccc([N+](=O)[O-])c1C(=O)Nc1ccc2ccccc2c1	-0.6%	2.2%	-7.3%	0.0%	39.1
O=C(/C=C/NNC(=O)c1ccccc1)c1ccccc1	-12.2%	0.581µM*	-22.7%	0.82µM*	37.3
Cc1ccc(CNC(=O)c2cccc3c2C(=O)c2ccc(N4CCCCC4)cc2S3(=O)=O)cc1	-10.1%	29.1µM*	-42.5%	u	12.7
Fc1ccc(C2CC(c3ccco3)n3ncnc3N2)cc1 (centres undefined)	-4.7%	-13.5%	1.1%	-17.1%	-3.3
COc1ccc(CCNc2oc(-c3ccc(OC)c(OC)c3)nc2C#N)cc1	14.6%	11.2µM*	-2.8%	u	-4.4
CCn1ccc2cc(S(=O)(=O)N3CCC(C(=O)NCCc4ccccc4)CC3)ccc21	x	-22.5%	x	-28.6%	x
CCN(CC(=O)NCc1cccs1)C(=O)c1cccc(S(=O)(=O)Nc2ccc(C)cc2)c1	-20.5%	1.6%	-0.6%	u	-6.4
CCOc1ccc(C=NNC(=O)c2cccc3ccccc23)cc1OCC	15.0%	u	-0.9%	18.4µM*	6.7
CC(Sc1nnc(C2CC2)n1C1CC1)C(=O)NC1(C#N)CCCCC1 (centres undefined)	-15.6%	u	0.0%	-1.2%	-0.8
SMILES	HT1080 IDH1KD tx	TDP1 cell CPT	HT1080-NT tox	TDP1 cell noCPT	IL-1B inflam inh
C=CCN1CN(S(=O)(=O)c2cccc(Cl)c2)c2nc3ccccc3nc21	-19.7%	u	-20.2%	u	-6.2
CCOc1ccccc1NC(=S)N1CCN(c2nc(-c3ccc(F)cc3)cs2)CC1	-15.0%	20.6µM*	u	14.6µM*	19.6
Cc1cc(C)nc(NS(=O)(=O)c2ccc(N=Cc3c(C)[nH]n(-c4ccccc4)c3=O)cc2)n1	-11.6%	20.6µM*	0.0%	u	3.7
O=C(COc1c(Br)cc(Br)cc1Br)N/N=C/c1ccco1	-25.7%	-20.2%	-14.9%	-21.9%	0.0
COCCc1ccc(OC2(C)CCN(Cc3cccc(OC)c3OC)C2)cc1 (centres undefined)	0.5%	u	-3.7%	-11.4%	11.7
CCOC(=O)CSc1nc(C(C)(C)C)cc(C(F)(F)F)c1C#N	17.1%	-20.4%	u	3.0%	30.2
Cc1ccc(S(=O)(=O)N2CCN(C)CC2)c(C)c1N(C)S(=O)(=O)c1ccc(Cl)cc1	-22.6%	u	-10.6%	23.1µM*	-12.8
CCOC(=O)c1cc(S(=O)(=O)N2CCN(c3ccc(F)cc3)CC2)[nH]n1	x	16.4µM*	x	18.4µM*	x
Cc1cc(C)c(S(=O)(=O)N2CCCCC2)c(C)c1N(C)S(=O)(=O)c1ccccc1	1.1%	11.6µM*	u	u	u
CCCCCCCCC(=O)NNC(=O)c1c(O)c2ccccc2n(CCC)c1=O	11.9%	23.1µM*	14.0%	u	-16.0
CCCOC(=O)c1cccc(Nc2nc(C(=O)OCC)nc3ccccc23)c1	x	16.4µM*	x	13µM*	x
CCOC(=O)n1c(=O)n(C)c2ccc(Br)cc21	12.3%	-26.9%	-1.0%	u	57.2
O=C(c1ccccc1)N1CCN(S(=O)(=O)c2cccc(NS(=O)(=O)c3ccccc3)c2)CC1	16.4%	9.4%	5.8%	-17.7%	6.9
OC(COc1ccccc1F)CN1CCC(Cc2ccccc2)CC1 (centres undefined)	-2.3%	u	-1.5%	u	-25.8
C#CCN(C[C@@H]1[C@@H](OC(=O)NC2CC2)[C@@H](OC(=O)NC2CC2)CN(C(=O)OC(C)C)N1C(=O)OC(C)C)S(=O)(=O)c1ccc(C)cc1	-4.3%	u	-0.8%	16.4µM*	0.0
COc1ccc(-c2nc(C#N)c(NC(C)c3ccccc3)o2)cc1OC (centres undefined)	-20.6%	u	-11.6%	16.4µM*	u
O=c1c2sccc2n(Cc2cc(=O)n3ccccc3n2)c(=O)n1-c1cc(F)ccc1F	x	-16.0%	x	-0.3%	x
COC(=O)c1c[nH]n2c(=O)cc(CCl)nc12	2.9%	-19.5%	13.6%	2.7%	-5.0
O=C(Nc1ccc(-c2nc3cc(NC(=O)c4ccc(Cl)cc4)ccc3o2)cc1)c1ccc(Cl)cc1	x	-0.4%	x	4.11µM*	x
